Experimental data published in PubChem BioAssay AID1159580 (chemical genetic matrix, 2015).
The campaign covered roughly 5,500 compounds. About 2,000 (36%) were called active. Roughly 18% stayed inconclusive and do not appear here. Rule as the data show it: active = normalized growth mostly below about 0.91 (no sharp cut-off); inconclusive = no clear call, values can overlap the other calls; inactive = mostly above about 0.92. The list shows a part of the results.

Assay: chemical genetic growth profiling, strain panel (AID 1159580);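 also: tested at 20 µM; growth read once vehicle control cultures reached saturation at 30 °C; 1 = growth at the plate median or of vehicle wells; lower values mean less growth of the strain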
Details: S. cerevisiae deletion strains, growth OD
[1] = locus YNL153C, strain GIM3, stronger effect = lower value

Measured: normalized growth

C=C(C)C1Cc2c(ccc3c2OC2COc4cc(OC)c(OC)cc4C2C3=O)O1 (configuration not stated)
inactive: locus YAL040C, strain CLN3, stronger effect = lower value 1.07 | locus YCL061C, strain MRC1 (second series), stronger effect = lower value 0.98 | locus YDR363W, strain ESC2, stronger effect = lower value 0.99 | locus YER002W, strain NOP16, stronger effect = lower value 0.992 | [1] 0.942 | locus YNL175C, strain NOP13, stronger effect = lower value 0.955 | locus YNL197C, strain WHI3, stronger effect = lower value 0.979 | locus YNL224C, strain SQS1, stronger effect = lower value 0.964 | locus YNL322C, strain KRE1, stronger effect = lower value 0.98 | locus YOR083W, strain WHI5 (second series), stronger effect = lower value 0.958 | locus YPL055C, strain LGE1, stronger effect = lower value 1.01

COc1cc2c(cc1OC)-c1c(oc3c4c(ccc3c1=O)OC(C(C)C)C4)CO2 (configuration not stated)
inactive: locus YAL013W, strain DEP1, stronger effect = lower value 1.01 | locus YBR021W, strain FUR4, stronger effect = lower value 1.06 | locus YBR229C, strain ROT2, stronger effect = lower value 1.01 | locus YCL029C, strain bik1, stronger effect = lower value 0.99 | locus YDL035C, strain GPR1, stronger effect = lower value 1.05 | locus YDL074C, strain BRE1, stronger effect = lower value 1.06 | locus YDL101C, strain DUN1, stronger effect = lower value 0.981 | locus YDL134C, strain PPH21, stronger effect = lower value 0.983 | locus YDL185W, strain tfp1, stronger effect = lower value 0.942 | locus YDL192W, strain arf1, stronger effect = lower value 1.01 | locus YDR101C, strain arx1, stronger effect = lower value 1.04 | locus YDR162C, strain NBP2, stronger effect = lower value 0.978 | locus YDR318W, strain mcm21, stronger effect = lower value 0.973 | locus YDR388W, stronger effect = lower value 0.982 | locus YDR502C, strain sam2, stronger effect = lower value 0.978 | locus YER110C, stronger effect = lower value 0.989 | locus YER155C, strain BEM2, stronger effect = lower value 0.997 | locus YER167W, strain BCK2, stronger effect = lower value 1.01 | locus YGL078C, strain dbp3, stronger effect = lower value 0.938 | locus YGL086W, strain mad1, stronger effect = lower value 0.983 | locus YGL248W, strain PDE1, stronger effect = lower value 0.988 | locus YGR078C, strain PAC10, stronger effect = lower value 0.982 | locus YGR135W, strain pre9, stronger effect = lower value 0.923 | locus YGR252W, strain gcn5, stronger effect = lower value 1.03 | locus YHR079C, strain IRE1 (second series), stronger effect = lower value 0.969 | locus YHR094C, strain hxt1, stronger effect = lower value 0.979 | locus YHR129C, strain ARP1, stronger effect = lower value 1 | locus YHR200W, strain rpn10, stronger effect = lower value 0.985 | locus YIL066C, strain RNR3, stronger effect = lower value 1.03 | locus YIL073C, strain SPO22, stronger effect = lower value 0.942 | locus YIL125W, strain kgd1, stronger effect = lower value 0.984 | locus YIR030C, strain dcg1, stronger effect = lower value 0.968 | locus YJL095W, strain BCK1, stronger effect = lower value 0.965 | locus YJL134W, strain LCB3, stronger effect = lower value 1 | locus YJL168C, strain set2, stronger effect = lower value 0.979 | locus YJL187C, strain SWE1 (second series), stronger effect = lower value 0.974 | locus YJR075W, strain HOC1, stronger effect = lower value 0.971 | locus YKL009W, strain mrt4, stronger effect = lower value 1.02 | locus YKL068W, stronger effect = lower value 0.98 | locus YKL085W, strain MDH1 (second series), stronger effect = lower value 0.973 | locus YKL085W, strain MDH1, stronger effect = lower value 0.973 | locus YKL190W, strain CNB1, stronger effect = lower value 0.992 | locus YKR001C, strain vps1, stronger effect = lower value 1.01 | locus YLR039C, strain RIC1, stronger effect = lower value 0.998 | locus YLR058C, strain SHM2, stronger effect = lower value 1 | locus YLR102C, strain apc9, stronger effect = lower value 0.988 | locus YLR268W, strain sec22, stronger effect = lower value 1.04 | locus YLR330W, strain CHS5, stronger effect = lower value 0.998 | locus YLR342W, strain FKS1 (second series), stronger effect = lower value 1.1 | locus YLR371W, strain rom2, stronger effect = lower value 0.982 | locus YLR418C, strain cdc73, stronger effect = lower value 0.981 | locus YML016C, strain PPZ1, stronger effect = lower value 0.989 | locus YML032C, strain rad52, stronger effect = lower value 1.01 | locus YML124C, strain tub3, stronger effect = lower value 0.971 | locus YMR078C, strain ctf18, stronger effect = lower value 0.962 | locus YMR223W, strain ubp8, stronger effect = lower value 0.979 | locus YMR263W, strain SAP30, stronger effect = lower value 0.984 | locus YMR307W, strain GAS1, stronger effect = lower value 1.15 | locus YNL067W, strain RPL9B, stronger effect = lower value 0.964 | [1] 0.963 | locus YNL233W, strain BNI4, stronger effect = lower value 0.984 | locus YNL250W, strain rad50, stronger effect = lower value 0.93 | locus YNL271C, strain bni1, stronger effect = lower value 0.958 | locus YNL298W, strain CLA4, stronger effect = lower value 0.979 | locus YNL307C, strain MCK1, stronger effect = lower value 0.985 | locus YNR052C, strain pop2, stronger effect = lower value 0.962 | locus YOL006C, strain TOP1, stronger effect = lower value 1.17 | locus YOL012C, strain htz1 0.827 | locus YOL147C, strain pex11, stronger effect = lower value 0.973 | locus YOR061W, strain CKA2, stronger effect = lower value 1.02 | locus YOR069W, strain VPS5, stronger effect = lower value 0.996 | locus YOR136W, strain idh2, stronger effect = lower value 0.965 | locus YOR144C, strain elg1, stronger effect = lower value 1 | locus YOR184W, strain ser1, stronger effect = lower value 1.08 | locus YOR316C, strain cot1, stronger effect = lower value 0.97 | locus YPL241C, strain CIN2, stronger effect = lower value 0.986 | locus YPR119W, strain clb2, stronger effect = lower value 0.966 | locus YPR141C, strain kar3, stronger effect = lower value 0.954 | locus YPR163C, strain tif3, stronger effect = lower value 0.988 | locus YPR167C, strain met16, stronger effect = lower value 0.973 | strain wtn01, stronger effect = lower value 1.03
